Test results taken from PubChem BioAssay (EPA / NIEHS).
Inconclusive results are not listed. Calls of active or inactive are those of the source. How the source made its calls, unless noted: active means hit-call score of the fitted dose curve at least 0.9, where 1 is the maximum; inconclusive means response in the unintended direction; inactive means score below 0.9.

Columns and labels:
[1] = ATG_TAL_CIS: Attagene CIS-FACTORIAL HepG2 Assay for human TAL Basal Promoter (AID 2282966; active means hit-call score of the fitted dose curve at least 0.9, where 1 is the maximum; inactive means score below 0.9;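 further: background control endpoint measuring basal TAL promoter reporter mRNA not a specific factor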); details: HepG2 Attagene cis-factorial TAL promoter reporter; actives raise or lower the signal
In short: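 Readout: reporter mRNA, fluorescence by CE. System: HepG2, transient multi-reporter transfection, endogenous TF activity. Exposure: 24 h. Analysis: bidirectional, DMSO-normalized; background control.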

[2] = ATG_TGFb_CIS: Attagene CIS-FACTORIAL HepG2 Assay for human Transforming Growth Factor (TGF) (AID 2282967; active means hit-call score of the fitted dose curve at least 0.9, where 1 is the maximum; inactive means score below 0.9); details: HepG2 Attagene CIS TGFb reporter, mRNA transcription; actives raise or lower the signal
In short: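 HepG2 cells transiently transfected with cis-promoter-driven multiplexed reporter units; 24 h compound exposure. Reporter mRNA measured by RT-PCR, 6-FAM labeling, HpaI digestion and capillary electrophoresis; bidirectional fit versus DMSO baseline.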

[3] = ATG_VDRE_CIS: Attagene CIS-FACTORIAL HepG2 Assay for human Vitamin D Receptor Element (VDRE) (AID 2282968; active means hit-call score of the fitted dose curve at least 0.9, where 1 is the maximum; inactive means score below 0.9); details: HepG2 VDRE cis-reporter transcription, actives raise or lower the signal
In short: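 HepG2 cells transiently transfected with cis-element reporter units, dosed 24 h; reporter mRNA measured by RT-PCR, 6-FAM labeling, HpaI digestion and capillary electrophoresis. Activity fitted bidirectionally against DMSO baseline.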

[4] = target: Estrogen receptor (Homo sapiens) (UniProt P03372); assay: ATG_ERa_TRANS: Attagene TRANS-FACTORIAL HepG2 Assay for human Estrogen Receptor alpha (ERa) (AID 2282970); details: HepG2 Attagene TRANS ERa GAL4 reporter, mRNA
Sequence of Estrogen receptor (Homo sapiens) (P03372 whole entry, looked up, the tested form may be a part): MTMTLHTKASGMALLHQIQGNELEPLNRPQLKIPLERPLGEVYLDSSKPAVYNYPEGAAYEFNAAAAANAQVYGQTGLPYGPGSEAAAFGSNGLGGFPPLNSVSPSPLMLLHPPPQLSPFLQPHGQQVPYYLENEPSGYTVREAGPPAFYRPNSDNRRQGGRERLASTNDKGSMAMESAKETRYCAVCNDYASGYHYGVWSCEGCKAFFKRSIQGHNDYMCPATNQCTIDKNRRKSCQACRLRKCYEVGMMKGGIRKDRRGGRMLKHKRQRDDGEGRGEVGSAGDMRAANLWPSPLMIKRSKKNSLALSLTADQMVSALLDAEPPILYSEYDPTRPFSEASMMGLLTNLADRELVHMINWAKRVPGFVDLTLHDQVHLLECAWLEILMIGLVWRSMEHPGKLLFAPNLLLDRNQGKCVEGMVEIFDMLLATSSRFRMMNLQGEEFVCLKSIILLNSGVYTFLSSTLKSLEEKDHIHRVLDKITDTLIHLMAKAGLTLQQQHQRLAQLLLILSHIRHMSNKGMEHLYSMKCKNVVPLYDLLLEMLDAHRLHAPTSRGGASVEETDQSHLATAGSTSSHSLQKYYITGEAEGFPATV
In short: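 Transactivation via ERa-Gal4 chimera in HepG2; 24 hour incubation; reporter mRNA detected by fluorescence RT-PCR and capillary electrophoresis.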

[5] = target: X-box-binding protein 1 (Homo sapiens) (UniProt P17861); assay: ATG_Xbp1_CIS: Attagene CIS-FACTORIAL HepG2 Assay for human X-box Binding Protein 1 (XBP1) (AID 2282972; active means hit-call score of the fitted dose curve at least 0.9, where 1 is the maximum; inactive means score below 0.9); details: HepG2 XBP1 cis-element reporter, Attagene multiplex; actives raise or lower the signal
Sequence of X-box-binding protein 1 (Homo sapiens) (P17861 whole entry, looked up, the tested form may be a part): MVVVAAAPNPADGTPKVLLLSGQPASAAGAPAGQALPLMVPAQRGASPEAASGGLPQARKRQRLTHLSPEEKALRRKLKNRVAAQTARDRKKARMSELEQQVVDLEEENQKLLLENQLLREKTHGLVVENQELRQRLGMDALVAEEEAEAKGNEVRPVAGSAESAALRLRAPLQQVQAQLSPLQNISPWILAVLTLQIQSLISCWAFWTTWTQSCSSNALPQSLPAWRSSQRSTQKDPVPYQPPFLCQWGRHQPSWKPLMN
In short: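 Fluorescence-labelled cDNA fragments from reporter transcripts, separated by capillary electrophoresis, give the signal. Source: HepG2 cells transfected with promoter-driven reporter units, harvested 24 h post-dose. DMSO served as reference for bidirectional curve fitting.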

[6] = ATG_M_19_TRANS: Attagene TRANS-FACTORIAL HepG2 Assay for M19 Transcription Factor (Internal Marker) (AID 2282974); details: HepG2 Attagene TRANS-FACTORIAL M19 internal marker reporter
In short: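 After transfection of HepG2 with GAL4-UAS-driven reporter constructs, cells are dosed for 24 h. Total RNA is reverse-transcribed, reporter sequences PCR-amplified and labelled, then HpaI-digested and sized by capillary electrophoresis.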

[7] = target: Glucocorticoid receptor (Homo sapiens) (UniProt P04150); assay: ATG_GR_TRANS: Attagene TRANS-FACTORIAL HepG2 Assay for human Glucocorticoid Receptor (GR) (AID 2282978); details: HepG2 Attagene TRANS GR reporter, mRNA transcription;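 further: activators score as hits since higher reporter transcript over DMSO is fitted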
Sequence of Glucocorticoid receptor (Homo sapiens) (P04150 whole entry, looked up): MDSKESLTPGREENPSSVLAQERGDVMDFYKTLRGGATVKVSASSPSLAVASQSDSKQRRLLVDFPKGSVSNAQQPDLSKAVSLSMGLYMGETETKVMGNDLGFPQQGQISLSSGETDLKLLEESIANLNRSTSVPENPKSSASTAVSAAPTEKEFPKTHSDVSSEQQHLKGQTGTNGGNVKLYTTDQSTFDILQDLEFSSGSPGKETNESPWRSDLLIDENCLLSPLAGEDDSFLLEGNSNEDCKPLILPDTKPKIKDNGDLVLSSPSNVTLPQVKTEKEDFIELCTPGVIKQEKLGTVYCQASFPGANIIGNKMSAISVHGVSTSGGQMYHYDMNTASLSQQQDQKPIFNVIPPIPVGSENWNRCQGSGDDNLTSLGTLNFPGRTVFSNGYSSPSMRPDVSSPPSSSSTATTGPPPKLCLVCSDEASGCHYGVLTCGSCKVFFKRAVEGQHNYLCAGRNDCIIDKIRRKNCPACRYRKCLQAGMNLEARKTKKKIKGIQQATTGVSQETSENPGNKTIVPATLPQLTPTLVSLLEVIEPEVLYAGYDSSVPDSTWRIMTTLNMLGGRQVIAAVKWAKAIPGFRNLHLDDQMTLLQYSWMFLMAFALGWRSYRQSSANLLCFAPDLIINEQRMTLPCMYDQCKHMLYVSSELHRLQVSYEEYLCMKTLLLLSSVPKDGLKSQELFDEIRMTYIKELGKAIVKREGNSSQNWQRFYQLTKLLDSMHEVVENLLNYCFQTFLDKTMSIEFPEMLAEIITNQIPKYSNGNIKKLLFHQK
In short: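 Multiplexed TRANS reporter system, HepG2; 24 h exposure; RNA → oligo(dT) RT → reporter-specific PCR → 6-FAM primer extension → HpaI cut → CE fluorescence. Gain-of-signal vs DMSO.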

[8] = target: Oxysterols receptor LXR-alpha (Homo sapiens) (UniProt Q13133); assay: ATG_LXRa_TRANS: Attagene TRANS-FACTORIAL HepG2 Assay for human Liver X Receptor alpha (LXRa) (AID 2282980); details: HepG2 Attagene TRANS reporter, LXRa transactivation
Sequence of Oxysterols receptor LXR-alpha (Homo sapiens) (Q13133 whole entry, looked up): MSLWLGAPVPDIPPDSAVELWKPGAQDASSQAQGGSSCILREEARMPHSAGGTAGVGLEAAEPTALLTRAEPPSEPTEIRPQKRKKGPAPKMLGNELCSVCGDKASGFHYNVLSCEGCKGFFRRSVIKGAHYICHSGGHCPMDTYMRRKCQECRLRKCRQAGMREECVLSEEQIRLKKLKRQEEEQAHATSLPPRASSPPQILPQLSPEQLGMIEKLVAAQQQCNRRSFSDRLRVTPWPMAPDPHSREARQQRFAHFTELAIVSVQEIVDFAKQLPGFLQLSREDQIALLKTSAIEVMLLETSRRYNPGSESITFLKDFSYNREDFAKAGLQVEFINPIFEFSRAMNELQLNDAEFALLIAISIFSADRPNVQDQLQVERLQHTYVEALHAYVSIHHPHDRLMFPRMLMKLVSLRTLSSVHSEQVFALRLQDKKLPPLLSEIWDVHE
In short: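 Transient HepG2 transfectants, 24 h dosing, RT-PCR/CE mRNA reporter quantitation; gain-of-signal vs DMSO.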

[9] = ATG_M_06_TRANS: Attagene TRANS-FACTORIAL HepG2 Assay for M06 Transcription Factor (Internal Marker) (AID 2282983); details: HepG2 Attagene TRANS M06 internal marker reporter;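 further: reporter transcript level by RT-PCR then capillary electrophoresis fluorescence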
In short: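 Measured by capillary electrophoresis of fluorescently labelled RT-PCR products, this endpoint reflects reporter mRNA in HepG2 cells harbouring exogenous NR-GAL4 reporter constructs after 24 h exposure, with DMSO as baseline.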

[10] = ATG_M_32_TRANS: Attagene TRANS-FACTORIAL HepG2 Assay for M32 Transcription Factor (Internal Marker) (AID 2282984); details: HepG2 Attagene TRANS M32 internal marker reporter;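 further: transcript level of a background control reporter unit measured by RT-PCR and capillary electrophoresis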
In short: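 HepG2 cells transiently transfected with multiple GAL4-UAS reporter transcription units, dosed for 24 hours; reporter mRNA quantified by RT-PCR, 6-FAM primer extension, HpaI digestion and capillary electrophoresis. Gain-of-signal fitted versus DMSO baseline; internal background-control marker.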

[11] = target: Nuclear receptor subfamily 4 group A member 2 (Homo sapiens) (UniProt P43354); assay: ATG_NURR1_TRANS: Attagene TRANS-FACTORIAL HepG2 Assay for human Nuclear Receptor Related Protein 1 (NURR1) (AID 2282985); details: HepG2 Attagene TRANS reporter, mRNA readout
Sequence of Nuclear receptor subfamily 4 group A member 2 (Homo sapiens) (P43354 whole entry, looked up, the tested form may be a part): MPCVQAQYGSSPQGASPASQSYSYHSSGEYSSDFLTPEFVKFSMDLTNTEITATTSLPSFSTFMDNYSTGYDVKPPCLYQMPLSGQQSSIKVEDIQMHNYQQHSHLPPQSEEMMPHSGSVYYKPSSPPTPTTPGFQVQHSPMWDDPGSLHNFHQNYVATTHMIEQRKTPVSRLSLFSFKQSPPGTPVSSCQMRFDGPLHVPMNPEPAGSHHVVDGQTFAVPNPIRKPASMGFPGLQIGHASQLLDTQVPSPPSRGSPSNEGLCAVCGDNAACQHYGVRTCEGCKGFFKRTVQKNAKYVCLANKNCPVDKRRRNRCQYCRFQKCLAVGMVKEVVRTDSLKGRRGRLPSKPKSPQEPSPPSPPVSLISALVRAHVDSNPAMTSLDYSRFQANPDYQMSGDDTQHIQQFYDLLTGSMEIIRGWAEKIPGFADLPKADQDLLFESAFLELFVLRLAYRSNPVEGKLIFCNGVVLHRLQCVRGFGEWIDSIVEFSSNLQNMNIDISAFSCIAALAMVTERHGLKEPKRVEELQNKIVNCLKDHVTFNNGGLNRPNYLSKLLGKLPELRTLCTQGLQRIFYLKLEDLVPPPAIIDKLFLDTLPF
In short: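 HepG2 cells transiently transfected with GAL4-UAS reporter units and chimeric NR-Gal4 constructs; chemical exposure 24 h. Reporter mRNA quantified by RT-PCR, fluorescent labelling and capillary electrophoresis; gain of signal fitted relative to DMSO baseline.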

[12] = target: Transcriptional activator Myb (Homo sapiens) (UniProt P10242); assay: ATG_Myb_CIS: Attagene CIS-FACTORIAL HepG2 Assay for human Myeloblastosis (Myb) Proto-Oncogene Transcription Factor (AID 2282986; active means hit-call score of the fitted dose curve at least 0.9, where 1 is the maximum; inactive means score below 0.9); details: HepG2 Attagene CIS-FACTORIAL Myb reporter transcription; actives raise or lower the signal
Sequence of Transcriptional activator Myb (Homo sapiens) (P10242 whole entry, looked up): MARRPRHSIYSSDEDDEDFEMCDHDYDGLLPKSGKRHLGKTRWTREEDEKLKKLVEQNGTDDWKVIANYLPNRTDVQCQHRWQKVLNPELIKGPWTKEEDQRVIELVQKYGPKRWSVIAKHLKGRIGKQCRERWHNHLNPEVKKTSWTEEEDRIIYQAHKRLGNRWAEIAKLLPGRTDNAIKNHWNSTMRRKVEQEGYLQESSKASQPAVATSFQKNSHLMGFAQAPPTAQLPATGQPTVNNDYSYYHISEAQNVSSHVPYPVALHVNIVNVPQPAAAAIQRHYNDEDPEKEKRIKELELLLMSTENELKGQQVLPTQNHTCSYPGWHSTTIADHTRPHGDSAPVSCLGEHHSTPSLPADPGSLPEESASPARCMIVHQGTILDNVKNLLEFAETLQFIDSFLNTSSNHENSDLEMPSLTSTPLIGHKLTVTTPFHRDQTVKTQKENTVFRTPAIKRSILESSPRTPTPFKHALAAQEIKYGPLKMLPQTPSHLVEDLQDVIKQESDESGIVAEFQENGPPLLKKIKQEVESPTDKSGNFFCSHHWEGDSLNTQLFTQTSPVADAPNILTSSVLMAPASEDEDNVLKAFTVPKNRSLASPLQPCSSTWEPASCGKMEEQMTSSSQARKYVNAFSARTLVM
In short: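 Endogenous transcription factor activity at a Myb-responsive cis element is reported in human liver HepG2 cells after 24 h chemical treatment. Reporter mRNA is detected by RT-PCR and capillary electrophoresis fluorescence, with DMSO as baseline.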

Measured: outcome

C1=COCCC1
inactive: all assays above
